Source: PubChem BioAssay AID1030 (National Center for Advancing Translational Sciences (NCATS), 2008)
Hit rate of the full screen: of about 220,000 compounds, about 16,000 (7.3%) were called active. About 25% were inconclusive and are not listed. Calls come from the whole dose curve; as a rule, active = well fitted inhibition curve with a large enough effect (not every such curve was filed as active); inconclusive = small, poorly fitted or top-dose-only effect, or another doubt; inactive = no such curve, though single readings can be large or run the other way. The full list was thinned out, with actives kept by preference.

biological target: Aldehyde dehydrogenase 1A1 (Homo sapiens) (UniProt P00352); test: qHTS Assay for Inhibitors of Aldehyde Dehydrogenase 1 (ALDH1A1); settings: Purified ALDH1A1, NADH fluorescence, propionaldehyde substrate; series mostly up to 75.3 µM
Potency is the fitted concentration of half-maximal effect.

Aldehyde dehydrogenase 1A1 (Homo sapiens), sequence (P00352 whole entry, looked up): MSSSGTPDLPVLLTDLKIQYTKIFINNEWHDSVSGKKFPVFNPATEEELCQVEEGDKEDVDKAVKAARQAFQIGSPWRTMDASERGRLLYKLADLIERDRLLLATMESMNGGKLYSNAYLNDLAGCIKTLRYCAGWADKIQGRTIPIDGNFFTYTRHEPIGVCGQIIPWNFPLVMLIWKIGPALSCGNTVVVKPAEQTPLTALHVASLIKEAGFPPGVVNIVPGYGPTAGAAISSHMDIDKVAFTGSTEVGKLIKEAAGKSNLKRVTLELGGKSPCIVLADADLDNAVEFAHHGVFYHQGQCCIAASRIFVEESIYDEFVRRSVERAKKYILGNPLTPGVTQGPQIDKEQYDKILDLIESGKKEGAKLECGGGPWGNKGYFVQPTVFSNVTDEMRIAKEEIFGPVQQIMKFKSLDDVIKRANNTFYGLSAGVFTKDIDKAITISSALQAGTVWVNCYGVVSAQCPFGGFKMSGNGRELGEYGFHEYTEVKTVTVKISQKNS

Potency, inactive:
CCN(CC)C(=O)CSc1nnc(-c2cnccn2)n1-c1ccc(C)cc1, C#CCOCCOCCOCCNc1nc(N2CCN(C(=O)[C@H](Cc3ccc(O)cc3)n3cc(C(N)CC(C)C)nn3)CC2)nc(N2CCN(C(=O)[C@H](CCC(=O)O)n3cc(C(N)[C@H](C)CC)nn3)CC2)n1 (stereo partly specified), COc1ccccc1Cn1c(C)nnc1-c1cnn(C)c1N, CC(Sc1nc2cc(Cl)ccc2s1)C(=O)Nc1ccc2c(c1)OCO2 (stereo unspecified), CC(C)(C)C(=O)N(Cc1ccccc1)c1ccccn1, CC[C@@]12C=C(/C=C/c3ccccc3)[C@](CC)(C1)[C@H](c1ccccc1)CC2=O, Oc1ccc(N=Nc2nccs2)c(O)c1, CCOc1ccccc1C(=O)NCc1ccco1, O=C(O)CC1S/C(=N\N=C/c2ccccc2O)N(c2ccc(O)cc2)C1=O (stereo unspecified), Cc1nc(N)c(Br)c(C)c1Br, CCc1ccccc1NC(=O)Cc1cn(C)c2ccccc12, Cc1nnc(SCC2=C(C(=O)O)N3C(=O)C(NC(=O)Cn4nc(C)c(Cl)c4C)C3SC2)s1 (stereo unspecified), NC1=NC2(CCCCC2)N(c2ccc(F)cc2F)C(N)=N1, Cc1ccc(Cl)c(NC(=O)CN(C)CC(=O)Nc2ccc(F)c(F)c2F)c1Cl, CCSc1nnc(NC(=O)Cc2ccccc2OC)s1, Nc1ccc(C(=O)NCc2ccccc2)cc1, CC(C)C(=O)NCc1cc(-c2ccc(Cl)cc2)no1, O=C(CSc1nncs1)NC1CCCc2ccccc21 (stereo unspecified), Cc1ccc(S(=O)(=O)N2CCCC2C(=O)OCc2nc3sc(C)c(C)c3c(=O)[nH]2)cc1 (stereo unspecified), CN(c1ccc(OCC(=O)OCC(=O)Nc2cccc([N+](=O)[O-])c2)cc1)S(=O)(=O)c1ccc(F)cc1, C=CC1(C)CC(=O)C2(O)C(C)(O1)C(OC(C)=O)C(O)C1C(C)(C)CCC(O)C12C (stereo unspecified), Cc1cc(C)cc(OCC(=O)Nc2ccc(S(=O)(=O)Nc3ccccn3)cc2)c1, Cc1[nH]c2ccccc2c1CCN(Cc1cccs1)C(=S)NC(C)(C)C, O=C(C(=O)N1CCc2ccccc2C1)c1c[nH]c2ccccc12, Cn1nnnc1SCC(=O)NNC(=O)c1ccc(Br)cc1, COc1ccc(NC(=O)C(C)SCc2ccccc2)cc1 (stereo unspecified), Cc1ccc(NC(=O)c2cccnc2C(=O)Nc2ccc(C)cc2)cc1, Cc1ccc(-c2csc(NC(=O)c3cnccn3)n2)cc1C, Cc1ccc(NC(=O)C(=O)NCc2ccco2)c(C)c1, CN1CCN(C(=O)C2C3C=CC(C3)C2C(=O)O)CC1 (stereo unspecified), Cc1ccc2c(c1)C1CN(C)CCC1N2C(=S)Nc1ccc(Cl)cc1Cl (stereo unspecified), Cc1cc(C(=O)NNC(=O)CCC2CCCCC2)c(C)o1, CSc1nc2ccc(NC(=O)c3c(F)cccc3F)cc2s1, CC(=O)NCCc1nc2cc(NC(=O)c3ccccc3)ccc2n1C, CCOc1cc(/C=N/O)cc(Br)c1OC, CCn1c(SCC(=O)NCC2CCCO2)nc2cc(S(=O)(=O)N3CCCCC3)ccc21 (stereo unspecified), Cc1ccc(F)c(NC(=O)CCc2ccccc2)c1, Nc1ccc(C(=O)OCC(=O)NC2CCS(=O)(=O)C2)cc1[N+](=O)[O-] (stereo unspecified), Cc1ccnc(NS(=O)(=O)c2ccc(NC(=O)c3ccc(S(=O)(=O)N4CCOCC4)cc3)cc2)n1, Cc1ccc(N2C(=O)C3CC3C2=O)cc1 (stereo unspecified), O=C1CS(=O)CN1c1ccc(Oc2ccccc2)cc1 (stereo unspecified), CCOc1ccc(C2C(C(=O)O)c3ccccc3C(=O)N2CCN2CCOCC2)cc1 (stereo unspecified), O=C(COc1ccc([N+](=O)[O-])cc1Cl)Nn1cnnc1, Cn1nnnc1SCC(=O)Nc1nc2ccccc2s1, O=C(/C=C/c1ccc(Cl)cc1Cl)NCc1ccco1, COc1ccc(/C=N/n2c(C)cc(C)cc2=O)cc1, COc1ccc(CN(C)C(=S)Nc2ccc(Cl)cc2Cl)cc1, CC(/C=N/NC(=O)c1cc(-c2ccc3ccccc3c2)n[nH]1)=C\c1ccco1, C=C(C)C1CC=C(C)/C(=N/NC(=O)CCCNc2cccc(C)c2)C1 (stereo unspecified), COCCCNC(=O)C1CCC(CNS(=O)(=O)c2ccc(OC)cc2)CC1 (stereo unspecified), C=CCN(CC=C)CCOc1ccccc1[N+](=O)[O-], CC(/C=N/NC(=O)c1ccncc1)=C\c1ccco1, COCCOC(=O)C1=C(C)Nc2nc(C)nn2C1c1ccccc1 (stereo unspecified), O=C(c1ccco1)N1CCN(c2cccc(Cl)c2)CC1, O=C(Nc1ccc(N2CCN(C(=O)c3ccccc3)CC2)c(Cl)c1)c1cccnc1, COc1ccc(-n2nnnc2SCc2nc(N)nc(N3CCOCC3)n2)cc1

Potency, active:
S=C(Nc1ccc(Br)cc1Cl)NC1CCN(Cc2ccccc2)CC1 0.631 µM, COc1ccc(C(=O)CSc2nc(C)cc(C)n2)cc1[N+](=O)[O-] 2.24 µM, CCCOc1ccc(C2c3c(oc4cc(C)c(C)cc4c3=O)C(=O)N2CCCN2CCOCC2)cc1 (stereo unspecified) 3.98 µM, CCCc1nc2sc3c(c2c(=O)n1NC(=O)CCCl)CCCC3 14.1 µM, COc1cccc(CNC(=O)CCC2CCCN(C(=O)c3ccoc3C)C2)c1 (stereo unspecified) 22.4 µM, COc1ccc(C2/C(=C(/O)c3ccc(OC(C)C)cc3)C(=O)C(=O)N2CCCN2CCOCC2)cc1 (stereo unspecified) 25.1 µM, Cc1cccc(N2C(=O)SC(N(CC(=O)O)c3cccc(C)c3)C2=O)c1 (stereo unspecified) 14.1 µM, O=C(CSc1nnc(-c2ccco2)n1CC1CCCO1)c1ccccc1 (stereo unspecified) 25.1 µM, COCCCNC(=O)c1ccc(CNS(=O)(=O)c2ccc(NC(C)=O)cc2)cc1 4.47 µM, CCOC(=O)c1cccc(NC(=O)CN(c2ccc(C)cc2)S(=O)(=O)c2c(C)noc2C)c1 7.94 µM, COC(=O)C1=C(C)NC2=C(C(=O)c3ccccc32)C1c1ccc(-c2ccc(C(=O)O)cc2)o1 (stereo unspecified) 3.16 µM, Cc1cccc2c1N(CC(=O)OC(C)C)C(=O)C2=O 0.02 µM, C/C(CC1CC(C)(C)OC1=O)=N/Nc1nc(-c2ccccc2)cs1 (stereo unspecified) 7.94 µM, Cc1nc2ccccn2c1C(=O)NN=C1CCN(C)CC1 20 µM, CCOc1cc(NC(=O)CCl)c(OCC)cc1NC(C)=O 25.1 µM
